Screening results (PubChem)
Rows were chosen to be rich in hits. Some 19% of all compounds tested hit in one or more screens of this group.
IL-1B inflam inh – inhibitors of inflammasome signaling (IL-1 beta secretion); THP-1 LPS/ATP IL-1B secretion, AlphaLISA, 16 h; stronger effect = lower value; activity change, % at 57.5 µM; AID 743279; actives 4.7% (n = 360,000); in the data active = activity change below about -50%; inconclusive = mostly about -30% to -49%
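Secreted IL-1B measured by AlphaLISA bead assay after 16 h compound exposure of THP-1 cells; compounds (final up to 57.5 uM) added 1 h before LPS (250 ng/mL) and ATP (1.25 mM) stimulation; lower signal means less secretion.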
uPA surface inh – inhibitors of cell surface uPA generation | AID 540303 | Potency, µM (series often up to 38.3 µM), for the others: at the top dose activity change, negative = inhibition, most hits filed as inhibitors | actives 0.31% (n = 330,000) | cell surface uPA generation assay, qHTS; active = well fitted inhibition curve with a large enough effect; inconclusive = small, poorly fitted or top-dose-only effect; inactive = no such curve, though single readings can be large or run the other way; tested in mouse RAW 264.7 cells; also: potency is read from the fitted curve at half-maximal effect; nearly all actives have a fitted effect of over 55% in size
DT40 TDP1 no CPT – qHTS for Inhibitors of human tyrosyl-DNA phosphodiesterase 1 (TDP1): qHTS in cells in absence of CPT; DT40 Tdp1-/- hTDP1 cells, no CPT, ATP luminescence, 48 h; Potency, µM (series often up to 46.2 µM), inactives show at the highest dose activity change, negative = growth inhibition, usual class: inhibitors; AID 686978, 2013; actives 15% (n = 420,000); also: potency is read from the fitted curve at half-maximal effect; nearly all actives have a fitted effect of over 55% in size
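Cells were dispensed at 400 per well, compounds added by pin tool, plates incubated ≥48 hr at 37 °C, then CellTiter-Glo added for 30 min at room temperature before luminescence reading. Line: DT40 Tdp1-/- complemented with hTDP1; camptothecin omitted.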
TDP1 cell CPT – growth inhibition of DT40 Tdp1-/-;hTDP1 cells with camptothecin (screen for TDP1 inhibitors) | chicken DT40 Tdp1-/-;hTDP1 cells + 20 nM CPT, ATP luminescence, 48 h | Potency, µM (doses to about 46.2 µM), inactives show at the highest dose activity change, negative = growth inhibition, most hits filed as inhibitors | actives 12% (n = 420,000); also: potency is read from the fitted curve at half-maximal effect; nearly all actives have a fitted effect of over 55% in size
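Chicken DT40 Tdp1-/- cells stably complemented with human TDP1 were seeded at 400 cells/well in medium containing 20 nM camptothecin, exposed to pin-transferred compounds, and grown at 37 °C for at least 48 hr. Viability was read as ATP luminescence.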
HT1080 IDH1KD tx – kills HT-1080 cells with IDH1 knockdown | Potency, µM (titrated, usually from 46.1 µM), for the others: top-dose activity, negative = toxicity, actives largely listed as cytotoxic | HT-1080 IDH1 knockdown viability, ATP luminescence, 48 h | actives 2% (n = 360,000);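 also: potency is read from the fitted curve at half-maximal effect; 0% = DMSO wells and -100% = cell-free medium wells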
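Assay cells: HT-1080 with IDH1 knockdown, 750 per well, RPMI/5% FBS. Exposure: 48 h at 37 °C following 2 h pre-incubation. Read: CellTiter-Glo luminescence; fitted concentration-response, curve class assigned.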
HT1080NT lethal – kills 2HG-producing HT-1080-NT fibrosarcoma cells | HT-1080-NT fibrosarcoma viability, CellTiter-Glo ATP luminescence, 48 h | Potency, µM (top dose mostly 46.1 µM), inactives show at the top dose activity, negative = less viability, most hits filed as cytotoxic | actives 1.6% (n = 360,000);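 also: NT is the 2HG producing partner of a matched IDH1 knockdown line; potency is read from the fitted curve at half-maximal effect; 0% = DMSO-treated cells and -100% = media-only wells without cells; nearly all actives have a fitted effect of over 55% in size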
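Toxicity toward the 2HG-producing NT line was scored as %Activity, normalised to DMSO and no-cell wells, from CellTiter-Glo luminescence after 48 hours' treatment.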
Numbers without * were called inactive; ? = inconclusive; . = no result given; ! = a repeat was not active. Unless noted, calls follow the shape of the dose curve; as a rule, active = well fitted curve in the direction sought with a large enough effect; inconclusive = small, poorly fitted or top-dose-only effect, or another doubt; inactive = no such curve, though single readings can be large; an effect the other way counts as inactive or inconclusive. Unless noted, % is scaled to controls: 0 for no effect and ±100 for the full control effect.

SMILES	IL-1B inflam inh	uPA surface inh	DT40 TDP1 no CPT	TDP1 cell CPT	HT1080 IDH1KD tx	HT1080NT lethal
Cc1cccc(C)c1-n1nnnc1C(c1ccnc2ccccc12)N(CCC#N)Cc1ccccc1 (stereo not given)	-0.8	.	10.3µM*	13µM*	-5.3%	1.8%
CC1(C)O[C@@H]2C[C@H]3[C@@H]4CCC5=CC(=O)C=C[C@]5(C)[C@@]4(F)[C@@H](O)C[C@]3(C)[C@]2(C(=O)CO)O1	?	-13.8%	-13.7%	?	?	?
COc1ccc(-n2ccnc(NCCc3ccc(S(N)(=O)=O)cc3)c2=O)cc1	.	.	-26.7%	2.7%	.	.
COc1ccc(C2c3[nH]c4ccccc4c3C[C@H]3C(=O)N(c4ccccc4C(=O)NCCN4CCOCC4)C(=O)N23)cc1 (stereo not given in full)	-0.6	-18.8%	?	23.1µM*	-0.5%	-9.5%
COc1cccc(-n2ccn(CC(=O)c3ccc(F)cc3)c(=O)c2=O)c1	.	.	12.9%	-1.1%	.	.
C[C@@H]1CN([C@H](C)CO)C(=O)CCCn2cc(nn2)CO[C@H]1CN(C)C(=O)c1ccc2ccn(C)c2c1	-2.2	.	32.2%	3.5%	2.4%	27.6%
Cc1ccc(NC(=O)[C@@H](NC(=O)c2cccc(S(=O)(=O)N3CCOCC3)c2)C(C)C)cc1C	2.3	-8.2%	11.6µM*	?	-7.0%	-9.2%
Cc1cc(C)cc(C(O)c2ncc(-c3ccc(F)cc3)[nH]2)c1 (stereo not given)	2.1	.	?	?	-18.7%	-25.8%
COc1ccc(C(=O)NCCc2nnc3ccc(SCC(=O)N4CCCCC4)nn23)cc1	-10.8	-0.8%	9.2%	24.7%	12.4%	-8.6%
CCCCN(C)CC(O)Cn1cc(/C=C/C(=O)c2ccc(OC)c(OC)c2)c2ccccc21 (stereo not given)	.	.	20.6µM*	18.4µM*	.	.
CC1CC(C)CN(CCOCCSc2ccc(Cl)cc2)C1 (stereo not given)	?	-3.5%	16.4µM*	20.6µM*	?	?
O=C(CNS(=O)(=O)Cc1ccccc1)NNc1ccccc1	5.7	.	?	-16.1%	4.11µM*	?
CSc1cccc(NC(=O)c2ccc(NC3=NC4CS(=O)(=O)CC4S3)cc2)c1 (stereo not given)	-17.1	0.4%	-18.8%	-13.9%	4.1%	14.2%
CCOC(=O)CSc1nnc(CSc2nc3sc4c(c3c(=O)[nH]2)CCCC4)n1-c1ccccc1	-6.5	-0.4%	3.9%	9.9%	9.6%	-1.1%
COc1c(O)cc2oc3cc(O)c(CC=C(C)C)c(O)c3c(=O)c2c1CC=C(C)C	.	.	11.9µM*	18.8µM*	.	.
Cc1ccc(-n2nc(C(=O)N(C)Cc3ccccc3)c3c4ccccc4n(C)c3c2=O)cc1	.	.	9.2µM*	23.1µM*	.	.
CCc1nnc(NS(=O)(=O)c2ccc(NC(=O)c3cccc(OC)c3)cc2)s1	6.7	6.5%	27.6%	5.8%	3.9%	8.7%
COc1ccc(-c2nnc(SCc3nnc(-c4ccccc4)o3)n2C)cc1OC	-10.1	-4.2%	-24.0%	-9.9%	-0.3%	13.4%
CCN1CCN(CCNC(=O)CCCn2nc(C)c3c(C)n(-c4ccc(C)cc4)nc3c2=O)CC1	9.8	-1.0%	?	-10.9%	13.8%	12.5%
COc1cc(NC(=O)[C@@H]2O[C@H](CO)[C@@H](O)[C@H]2O)cc(OC)c1OC	5.2	.	0.9%	2.4%	6.8%	23.8%
CC(=O)N/C(=C\c1ccccc1)C(=O)OCC(=O)NC1CCS(=O)(=O)C1 (stereo not given)	18.9	-2.6%	?	-1.4%	0.4%	11.3%
CC(=O)Nc1ccc2c3c(cccc13)CC2	-0.3	0.9%	-20.5%	-45.7%	-4.7%	-5.0%
CCOC(=O)N1CCN(Cc2nc3cc(NC(=O)c4ccccc4[N+](=O)[O-])ccc3n2C(C)C)CC1	.	.	16.4µM*	16.4µM*	.	.
CC(C)(C)CC(=O)Nc1nnc2n1CCS2	.	.	1.5%	-21.7%	.	.
CCn1c(=O)c2ccccc2n(Cc2cccc([N+](=O)[O-])c2)c1=O	-50.3*	-6.4%	?	1.8%	-4.3%	-3.7%
SMILES	IL-1B inflam inh	uPA surface inh	DT40 TDP1 no CPT	TDP1 cell CPT	HT1080 IDH1KD tx	HT1080NT lethal
COc1ccc(/C=N/Nc2cc(C)nc(N3CCOCC3)n2)cc1OC	-23.9	-1.1%	?	2.9%	-12.8%	-2.6%
COc1cccc(OCc2cc(C(=O)N3CCC(C(O)C(C)C)CC3)no2)c1 (stereo not given)	1.0	3.0%	?	?	1.5%	10.3%
CCCOc1c(Br)cc(C(=O)OCc2cc(=O)n3ccsc3n2)cc1OC	7.6	-29.4%	10.3µM*	5.8µM*	-2.7%	-0.2%
COc1ccc(/C=C/C(=O)c2ccc(NC(=O)c3cccs3)cc2)cc1OC	-65.8*	-10.6%	23.1µM*	18.4µM*	-26.2%	?
COCCCn1c(SCC(=O)Nc2ccccc2OC)nc2c(sc3ccccc32)c1=O	.	.	25.9µM*	23.1µM*	.	.
CCC(=O)c1ccc(OCC(=O)Nc2ccc3c(c2)OCCO3)cc1	-6.5	-4.1%	11.6µM*	-19.0%	-3.0%	-4.7%
Cc1cc(C)n(-c2ccc(C(=O)N3CCC(CO)(Cc4ccccc4)CC3)cc2)n1	0.2	9.4%	?	16.4µM*	-11.3%	?
COc1ccccc1C(=O)Nc1ccc(S(=O)(=O)N2CCOCC2)cc1	-4.7	6.2%	?	?	3.8%	3.5%
O=C1NCCN1CCN1CCC(c2cn(-c3ccc(F)cc3)c3ccc(Cl)cc23)CC1	.	.	2.66µM*	2.99µM*	.	.
NCC/C=C1/c2ccccc2CSc2ccccc21	-17.7	2.4%	35.5µM*	25.1µM*	?	14.1µM*
CCCCN1C(=O)C2Cc3c([nH]c4ccccc34)CN2C1=S (stereo not given)	-88.4*	-0.5%	?	-26.6%	-19.4%	-2.1%
COc1ccc(C(=O)NCc2ccc(-c3nc4ccccc4s3)cc2)cc1	-7.1	-0.5%	-18.1%	0.8%	-24.9%	-6.5%
COC1=C(Nc2ccccc2)C(=O)c2ccccc2C1=O	?	?	11.6µM*	11.6µM*	13µM*	?
Cc1ccc(NS(=O)(=O)c2ccc(C(=O)NCc3ccncc3)cc2)cc1	24.7	-2.0%	?	?	-12.6%	-2.6%
CCOc1ccccc1N1CC(C(=O)N(C)Cc2cccnc2)CC1=O (stereo not given)	12.1	3.6%	2.3%	11.3%	11.9%	5.8%
Cc1cccc(N/N=C/c2ccccc2O)c1	-9.5	1.0%	-7.7%	23.0%	?	?
CC1c2cc3c(cc2CCN1C(=O)c1cccc(F)c1)OCCCO3 (stereo not given)	-14.5	-29.2%	?	20.6µM*	?	?
